Consider seven molecules from PubChem BioAssay (Tox21).

Molecules are shown by their SMILES. Where “and” joins values, the source holds several entries; their conditions need not be identical. Identical values can stand only once. A number with no mark means an inactive call. Inconclusive results are not listed. Calls of active or inactive are those of the source. Unless noted, calls follow the shape of the dose curve; as a rule, active = well fitted curve in the direction sought with a large enough effect in the repeat runs; inconclusive = weak or mixed curves; inactive = no such curve, though single readings can be large; an effect the other way counts as inactive or inconclusive.

The nature of experiment [1]: qHTS assay for small molecules that induce genotoxicity in human embryonic kidney cells expressing luciferase-tagged ATAD5 (AID 651632). Also: nearly all actives have a fitted effect of over 15% in size. Also: potency is read from the fitted curve at half-maximal effect. An outline of the steps: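 Cells were seeded at 2,000 per well, dosed with compound, and incubated 16 hr at 37C in 5% CO2. Luciferase activity was then quantified after a 30 min room-temperature incubation with Amplite.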
(In general: qHTS replaces the single test concentration by a dilution series.)

Experiment [2] can be described thus: qHTS assay for small molecules that induce genotoxicity in human embryonic kidney cells expressing luciferase-tagged ATAD5 - cell viability (AID 651634; calls by dose curve; also: nearly all actives have a fitted effect of over 25% in size; also: potency is read from the fitted curve at half-maximal effect). The procedure, abridged:
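Cells (HEK293T, luciferase-tagged ATAD5) are seeded at 2,000 per well, dosed with compound or DMSO vehicle, and incubated 15.5 hr at 37C and 5% CO2. CellTiter-Fluor is added for 30 min before fluorescence is measured.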

The nature of experiment [3]: qHTS assay for small molecule disruptors of the mitochondrial membrane potential - cell viability (AID 720634; calls by dose curve; also: nearly all actives have a fitted effect of over 20% in size; also: potency is read from the fitted curve at half-maximal effect). An outline of the steps: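 Cytotoxicity was measured by ATP quantitation in HepG2 wells that had first been treated with compound for 1 hr and stained with m-MPI dye; CellTiter-Glo incubation was 30 min at room temperature.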
The nature of experiment [4]: qHTS assay for small molecule disruptors of the mitochondrial membrane potential (AID 720635). Also: potency is read from the fitted curve at half-maximal effect. An outline of the steps:
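HepG2 cells (2,000/well) attached overnight at 37C, then took compound for 1 hr at 37C, 5% CO2. Mito-MPS dye was added for 30 min; fluorescence was read at 490/535 nm (monomers) and 540/590 nm (aggregates).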

A short description of experiment [5]: qHTS assay to test for compound auto fluorescence at 590 nm (red) in HepG2 cells (AID 720674). An outline of the steps: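 Rose Bengal sodium served as the red fluorophore standard. HepG2 monolayers (overnight attachment, MEM with 10% FBS) were exposed to test compounds for 1 hr at 37 C and read at Ex 540/Em 590 nm.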
Experiment [6] in a line: qHTS assay to test for compound auto fluorescence at 535 nm (green) in HepG2 cells (AID 720675).
Experiment [7] is described as follows: qHTS assay to test for compound auto fluorescence at 460 nm (blue) in HEK293 cells (AID 720678). Also: potency is read from the fitted curve at half-maximal effect. The procedure, abridged: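 Triamterene serves as the blue fluorophore standard. Compound signal at 405/460 nm is read in HEK293 wells (2,000 cells, 10% dialyzed FBS) after overnight treatment at 37C.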
Experiment [8] can be described thus: qHTS assay to test for compound auto fluorescence at 590 nm (red) in HEK293 cells (AID 720679). An outline of the steps:
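We plated HEK293 cells in 10% dialyzed FBS medium, let them adhere for 4-5 hr, then added 23 nL compound. Overnight at 37C and 5% CO2 preceded fluorescence measurement at 540/590nm.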

A short description of experiment [9]: qHTS assay to test for compound auto fluorescence at 535 nm (green) in HEK293 cells (AID 720680).
A short description of experiment [10]: qHTS assay to test for compound auto fluorescence at 460 nm (blue) in HEK293 cell free culture (AID 720681). Also: potency is read from the fitted curve at half-maximal effect. The procedure, abridged: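 Test compounds were pinned into cell-free culture medium (DMEM with 10% FBS) and fluorescence was read directly at Ex/Em 405/460 nm. Signals were expressed as fluorescence equivalents of triamterene, with DMSO vehicle as control.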

Experiment [11] is described as follows: qHTS assay to test for compound auto fluorescence at 535 nm (green) in HEK293 cell free culture (AID 720682). The procedure, abridged:
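Cell-free medium (DMEM, 10% FBS) receives compound or DMSO by pintool. Plate read directly at Ex 485/Em 535 nm. Signal converted to fluorescein equivalency.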

A short description of experiment [12]: qHTS assay to test for compound auto fluorescence at 590 nm (red) in HEK293 cell free culture (AID 720683). An outline of the steps:
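Tox21 10K library compounds were pinned into cell-free DMEM with 10% FBS and fluorescence was read at excitation 540 nm. Activity is expressed as Rose Bengal sodium equivalency.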

The nature of experiment [13]: qHTS assay to test for compound auto fluorescence at 590 nm (red) in HepG2 cell free culture (AID 720684). An outline of the steps:
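Ex 540 / Em 590 nm read of compound in cell-free MEM (10% FBS). Rose Bengal sodium reference.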

Experiment [14] in a line: qHTS assay to test for compound auto fluorescence at 535 nm (green) in HepG2 cell free culture (AID 720686).
Experiment [15] can be described thus: qHTS assay to test for compound auto fluorescence at 460 nm (blue) in HepG2 cells (AID 720687). Also: potency is read from the fitted curve at half-maximal effect. The procedure, abridged: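 Cells (2,000/well in MEM with 10% FBS) attached overnight at 37 C, then were exposed to compound or DMSO for 1 hr at 37 C, 5% CO2. Fluorescence read at Ex/Em 405/460 nm, expressed as triamterene-equivalent signal.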
Experiment [16] is described as follows: qHTS assay for small molecule agonists of the p53 signaling pathway - cell viability (AID 651633; calls by dose curve; also: nearly all actives have a fitted effect of over 30% in size; also: potency is read from the fitted curve at half-maximal effect). The procedure, abridged: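 p53RE-bla cells, seeded at 4,000 per well and rested 5 h at 37 C/5% CO2, received compounds in DMSO for 16 h at 37 C. CellTiter-Glo was then added, and luminescence was read after 30 min at room temperature to gauge cytotoxicity.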

Experiment [17] in a line: qHTS assay to test for compound auto fluorescence at 460 nm (blue) in HepG2 cell free culture (AID 720685). Also: potency is read from the fitted curve at half-maximal effect. An outline of the steps:
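Cell-free plates of MEM plus 10% FBS received 23 nL compound or DMSO vehicle; blue-channel (405/460 nm) intensity scored against triamterene as reference fluorophore.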

For experiment [18], the target named is Glucocorticoid receptor (Homo sapiens) (UniProt P04150). Nature of the experiment: qHTS assay to identify small molecule antagonists of the glucocorticoid receptor (GR) signaling pathway (AID 720692; active = well fitted inhibition curve with a large enough effect in the signal ratio in the repeat runs, not every such curve was filed as active; the % refers to the signal ratio; also: potency is read from the fitted curve at half-maximal effect). An outline of the steps:
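Antagonism was scored as loss of dexamethasone-driven (5 nM final) reporter signal in HeLa cells bearing a glucocorticoid response element–beta-lactamase construct, after 18 h compound exposure at 37 C and 2 h FRET substrate loading.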

Experiment [19] shares this target. Description: qHTS assay to identify small molecule agonists of the glucocorticoid receptor (GR) signaling pathway (AID 720691; active = well fitted activation curve with a large enough effect in the signal ratio in the repeat runs, not every such curve was filed as active; the % refers to the signal ratio). The procedure, abridged: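 Steps: seed GR-bla HeLa cells, incubate 4 h at 37 C/5% CO2; pin-transfer DMSO-dissolved compounds; incubate 18 h at 37 C; add LiveBLAzer B/G FRET substrate; after 2 h at room temperature, measure fluorescence.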
Tags tell the direction and shape of the fitted curve or compound fluorescence and quenching.

Glucocorticoid receptor (Homo sapiens), sequence (P04150 whole entry, looked up): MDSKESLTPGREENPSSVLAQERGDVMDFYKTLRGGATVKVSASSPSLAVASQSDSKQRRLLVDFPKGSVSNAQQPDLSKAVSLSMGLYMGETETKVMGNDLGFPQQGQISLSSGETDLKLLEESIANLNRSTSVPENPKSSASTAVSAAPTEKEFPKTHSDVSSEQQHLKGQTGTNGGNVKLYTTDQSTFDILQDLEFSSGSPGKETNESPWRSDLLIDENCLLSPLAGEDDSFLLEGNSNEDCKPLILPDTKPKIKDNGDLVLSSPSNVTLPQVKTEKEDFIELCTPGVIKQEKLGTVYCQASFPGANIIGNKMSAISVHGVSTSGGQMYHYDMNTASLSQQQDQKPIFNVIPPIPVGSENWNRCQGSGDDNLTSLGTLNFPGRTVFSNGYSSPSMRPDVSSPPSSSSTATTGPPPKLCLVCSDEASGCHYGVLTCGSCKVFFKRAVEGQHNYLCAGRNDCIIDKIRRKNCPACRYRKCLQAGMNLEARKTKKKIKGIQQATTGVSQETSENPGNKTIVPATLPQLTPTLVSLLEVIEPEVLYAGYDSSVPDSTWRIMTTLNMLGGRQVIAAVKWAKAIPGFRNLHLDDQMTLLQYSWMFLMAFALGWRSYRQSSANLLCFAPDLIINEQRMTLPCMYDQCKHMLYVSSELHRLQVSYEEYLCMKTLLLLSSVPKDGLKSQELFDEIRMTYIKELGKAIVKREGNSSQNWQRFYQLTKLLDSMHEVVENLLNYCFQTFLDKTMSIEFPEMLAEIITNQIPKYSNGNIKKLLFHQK

With `CCc1nn(C)c(C(=O)NCc2ccc(C(C)(C)C)cc2)c1Cl`, the Potency entry in experiment [1], in experiment [2], in experiment [7], in experiment [10] and in experiment [15] was “inactive” in each case. Besides, the Potency was 12.2 µM (active) in [3] and 15.4 µM (active) in [4]. In addition, the result in [5], in experiment [6], in experiment [8], in [9], in experiment [11] and in experiment [12] was inactive. Besides, the result in experiment [13] and in [14] was inactive.
Take `CC1(C)CN=C(NN=C(/C=C/c2ccc(C(F)(F)F)cc2)/C=C/c2ccc(C(F)(F)F)cc2)NC1`: the Potency result in [1], in experiment [7], in experiment [10] and in experiment [15] was “inactive” each time. For the same molecule, the Potency is 27.3 µM (active) in experiment [16], 48.6 µM (active) in [2] and 17.2 µM (active) in experiment [4]. For the same molecule, the outcome in [5], in experiment [6], in [9], in experiment [11], in experiment [12] and in [13] was inactive. Moreover, the molecule was classed as inactive in [14].
As for `S=C(SSC(=S)N1CCCCC1)N1CCCCC1`, in [1], the Potency was 29.8 µM (active). Moreover, the Potency result in [2], in [3], in [4], in [7], in experiment [10] and in experiment [17] was “inactive” in each case. Further, the Potency result in experiment [15] and in experiment [18] was “inactive” in each case. The call in experiment [5], in experiment [6], in [8], in experiment [9], in experiment [11] and in experiment [12] was inactive. The result in experiment [14] was inactive.
For `Oc1ccc2ccc3cccc4ccc1c2c34`, the Potency result in experiment [1], in experiment [16], in experiment [2] and in experiment [19] was “inactive” in each case. Also, the Potency in experiment [4] is 2.73 µM (active); in experiment [7], 35.5 µM [fluorescent] (active); in experiment [10] it was 44.7 µM (active); in experiment [17] it was 39.8 µM [fluorescent] (active); in experiment [15], 35.5 µM [fluorescent] (active). Further, the outcome in experiment [5], in [6], in experiment [8], in [9], in [11] and in [12] was inactive. For the same molecule, the molecule was called inactive in experiment [14].
As for `CC[C@H](C)[C@H]1O[C@]2(C=C[C@@H]1C)C[C@@H]1C[C@@H](C/C=C(\C)[C@@H](O[C@H]3C[C@H](OC)[C@@H](O[C@H]4C[C@H](OC)[C@@H](O)[C@H](C)O4)[C@H](C)O3)[C@@H](C)/C=C/C=C3\CO[C@@H]4[C@H](O)C(C)=C[C@@H](C(=O)O1)[C@]34O)O2`, the Potency entry in experiment [1], in [3], in experiment [7], in [10], in experiment [17] and in [15] was “inactive” in each case. Besides, the Potency in experiment [16] was 14.4 µM (active); in experiment [4], 28.7 µM (active); in experiment [18], 23.9 µM (active). Further, the molecule was classed as inactive in experiment [5], in experiment [6], in experiment [8], in experiment [9], in experiment [11] and in [12]. Besides, the molecule was classed as inactive in [13] and in [14].
Regarding `CC(C)[C@H](C(=O)OC(C#N)c1cccc(Oc2ccccc2)c1)c1ccc(OC(F)F)cc1` (stereo partly drawn), the Potency entry in experiment [1], in [2], in experiment [7], in experiment [10], in [17] and in experiment [15] was “inactive” in each case. Also, the Potency in experiment [4] is 17.2 µM (active). Also, the outcome in [5], in experiment [6], in experiment [8], in experiment [9], in experiment [11] and in [12] was inactive. In addition, the call in [13] and in experiment [14] was inactive.
Turning to `O=c1[nH]c2ccccc2n1C1CCN(CCCC(c2ccc(F)cc2)c2ccc(F)cc2)CC1`, the Potency result in [1], in [7], in [10], in experiment [17] and in [15] was “inactive” each time. The Potency was 23.7 µM (active) and 61.1 µM (active) in experiment [16]; 29.8 µM (active) and 54.5 µM (active) in experiment [2]. Moreover, the result in experiment [5], in experiment [6], in experiment [8], in [9], in [11] and in experiment [12] was inactive. The call in experiment [13] and in experiment [14] was inactive.
